The list is not random: actives were taken first. Their share in the collection is about 1.5%.
CtBP-E1A blk: inhibitors of CtBP/E1A interaction | AlphaScreen GST-E1A/His-CtBP binding, 1536-well; stronger effect = lower value | activity change, % (no concentration beside the values) | 0.49% of 340,000 active | AID 651724; in the data active = activity change below about -65%; inconclusive = mostly about -30% to -63%
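Protein mix (5X: 125 nM each GST-E1A, His-CtBP) was incubated with pinned compound 2 h at 37 deg C in dark, in 50 mM Tris pH 8.0 buffer with 300 mM NaCl. Glutathione donor and nickel acceptor beads followed; AlphaScreen signal read after 1 h.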
GALK inhibitor: galactokinase (human) inhibition; P51570; Purified GALK, Kinase-Glo residual ATP luminescence; Potency, µM (series often up to 57.5 µM), inactives show top-dose activity change, negative = inhibition, usual class: inhibitors; 0.007% of 270,000 active; also: potency is read from the fitted curve at half-maximal effect
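5 nM enzyme, 35 uM ATP, 100 uM galactose, 20 mM HEPES pH8.0, 5 mM MgCl2; 1 h RT; residual ATP by Kinase-Glo Plus luminescence, qHTS format.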
Eya2 inh: inhibitors of human Eya2 phosphatase activity. Potency, µM (doses to about 76.9 µM), inactives show at the top dose activity, negative = inhibition, most hits filed as inhibitors. recombinant Eya2, OMFP fluorescence dephosphorylation (OMFP is methylfluorescein phosphate). 0.006% of 330,000 active. AID 488837; also: potency is read from the fitted curve at half-maximal effect
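Eya2 (0.2 uM) preincubated 10 min at ambient with compound, then OMFP substrate added at 50 uM; 10 min reaction in 50 mM HEPES pH 7.5, 50 mM NaCl, 5 uM MgCl2, 0.05% BSA, 1 mM DTT. Fluorescence read at Ex 485/Em 525 nm.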
TrxR1 substrate: rat thioredoxin reductase 1 substrate activity. purified TrxR1 substrate turnover, NADPH consumption readout. 0.01% of 390,000 active. Potency, µM (series often up to 114 µM), for the others: at the top dose activity change, negative = substrate turnover. AID 588456; also: potency is read from the fitted curve at half-maximal effect; nearly all actives have a fitted effect of over 50% in size
Target sequence (O89049 whole entry, looked up): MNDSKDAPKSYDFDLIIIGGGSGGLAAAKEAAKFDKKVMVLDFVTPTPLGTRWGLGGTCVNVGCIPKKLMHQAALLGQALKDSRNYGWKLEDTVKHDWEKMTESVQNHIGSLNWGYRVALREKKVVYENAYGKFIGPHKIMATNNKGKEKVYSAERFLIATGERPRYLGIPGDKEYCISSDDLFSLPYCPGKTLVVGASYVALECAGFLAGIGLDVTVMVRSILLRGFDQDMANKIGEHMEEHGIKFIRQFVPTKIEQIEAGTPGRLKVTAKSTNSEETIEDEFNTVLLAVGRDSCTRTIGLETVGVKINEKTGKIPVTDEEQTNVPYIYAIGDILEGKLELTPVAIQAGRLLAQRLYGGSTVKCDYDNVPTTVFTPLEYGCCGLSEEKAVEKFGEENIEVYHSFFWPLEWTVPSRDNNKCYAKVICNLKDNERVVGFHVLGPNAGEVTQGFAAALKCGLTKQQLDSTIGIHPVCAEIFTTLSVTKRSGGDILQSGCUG
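Rat TrxR1, dispensed at 90 nM, was prereduced with 400 uM NADPH (final) for 5 min at ~22 deg C, then incubated with compound 15 min before 400 uM selenite. A first-read NADPH fluorescence drop versus no-compound background flagged substrates.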
Six1-Eya2 inh: Six1/Eya2 interaction inhibition. Q15475+O00167. AlphaScreen GST-Six1/His-Eya2 binding, biochemical; stronger effect = lower value. 0.56% of 360,000 active. activity change, % (no concentration beside the values). AID 651725; in the data active = activity change below about -65%; inconclusive = mostly about -30% to -63%
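Six1/Eya2 binding was read as AlphaScreen signal after compounds were pinned into GST-Six1 plus His-tagged Eya2 (5X stock 250/500 nM) in pH 8.0 Tris/NaCl/TCEP buffer, beads added, then incubated 1 h, 37 C, dark.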
rTrxR1 inhibitor: blocks rat thioredoxin reductase 1; O89049; recombinant rTrxR1, NADPH fluorescence consumption, selenite substrate; Potency, µM (series often up to 114 µM), inactives show at the top dose activity change, negative = inhibition, most hits filed as inhibitors; 1% of 390,000 active; also: potency is read from the fitted curve at half-maximal effect; nearly all actives have a fitted effect of over 65% in size
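Rat TrxR1 (90 nM in the dispensed reagent) was pre-reduced with 400 uM NADPH for 5 min at room temperature, then incubated with compound for 15 min. After 400 uM selenite was added, NADPH fluorescence (Ex 340/Em 450 nm) was followed for 8 min.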
* hit, by the source's call; ? = inconclusive; nt = not tested or not shown; ! = not active in a repeat; [ ] = dose if it differs, or a comment. Unless noted, calls follow the shape of the dose curve; as a rule, active = well fitted curve in the direction sought with a large enough effect; inconclusive = small, poorly fitted or top-dose-only effect, or another doubt; inactive = no such curve, though single readings can be large; an effect the other way counts as inactive or inconclusive. % is scaled to controls: 0 for no effect and ±100 for the full control effect.

SMILES | CtBP-E1A blk | GALK inhibitor | Eya2 inh | TrxR1 substrate | Six1-Eya2 inh | rTrxR1 inhibitor
NC(=O)N/N=C/c1ccc([N+](=O)[O-])o1 | -5 | nt | 16% | -15% | 16 | 7.1µM*
CCCCC(=O)NC(c1cccc([N+](=O)[O-])c1)c1ccc2cccnc2c1O (stereo not given) | nt | nt | nt | -3% | ? | 16%
COc1ccc(-c2nn(-c3ccccc3)cc2C2NC(=O)NC(C)=C2C(=O)OC(C)C)cc1Cl (stereo not given) | nt | nt | nt | -7% | nt | 13%
COc1ccc(C2=Nn3c(nnc3-c3ccccn3)SC2)cc1OC | -82* | 1% | -1% | -4% | -77* | 9%
O=C(/C=C\c1ccco1)Nc1cc([N+](=O)[O-])ccc1F | -1 | 0% | 4% | -7% | 11 | ?
CCOc1ccc(CC(=N)C2=C(O)CC(C)(C)CC2=O)cc1OCC | -3 | 3% | -2% | -2%[57.1 µM] | 3 | -3%[57.1 µM]
CC(C)N1C(=O)S/C(=C/c2ccc3c(c2)n(C)c(=O)n3C)C1=O | 6 | -3% | 19% | 5% | 1 | -14%
CCOc1ccc(C(=O)CCN2CCCCC2)cc1 | 4 | 6% | 6% | 13% | -4 | 0.71µM*
CCN(CC)c1ccc(/C=N/NC(=O)CNC(=O)/C=C/c2ccco2)cc1 | -24 | 2% | 0% | -4% | -21 | ?
O=c1[nH]c(Nc2ccc(F)cc2)cc2ccccc12 | ? | -2% | ? | 32% | 4 | 11µM*
CCN(CC)c1ccc(/C=N/N2CCN(Cc3ccccc3Cl)CC2)cc1 | -27 | 0% | -1% | 4%[57.1 µM] | -74* | 2%[2.29 µM]
Cc1c(C(=O)Oc2cccc3cccnc23)cccc1[N+](=O)[O-] | 2 | 10% | 0% | 2% | -88* | 9%[57.1 µM]
O=C(N/N=C/c1cccc2cccnc12)c1ccccc1O | nt | -1% | 5% | -9% | -92* | -10%
Cn1cnc([N+](=O)[O-])c1Oc1ccccc1 | -4 | 1% | 3% | 0% | -3 | 45µM*
CNc1cccnc1C=NNC(N)=S | 0 | nt | nt | 17%[57.1 µM] | -88* | -23%[11.4 µM]
CC1CC(C)CN(C(=O)c2ccc3c(c2NCCO)C(=O)c2ccccc2C3=O)C1 (stereo not given) | ? | 0% | -22% | -7%[57.1 µM] | -70* | 0%[57.1 µM]
NC1=NC(=O)/C(=C\c2ccco2)S1 | -22 | -1% | -18% | -4% | -29 | 40µM*
Cc1ccc(/C=N/NC(=O)CNC(=O)c2cccs2)cc1 | 2 | -6% | -2% | 2% | 1 | 13%
O=c1[nH]c(N/N=C\c2ccc3c(c2)OCO3)nc2ccccc12 | -68* | 3% | 3% | -3% | ? | 14%
CCOC(=O)c1ccccc1NC(=O)NC(C)c1c(-n2cccc2)sc(C)c1C (stereo not given) | nt | nt | nt | 4% | nt | -1%
O=C1c2cccc3c2N(CCC3)C(=O)C1(F)c1ccccc1 (stereo not given) | -13 | nt | nt | 6%[57.1 µM] | 7 | 11%[11.4 µM]
O=C(Cc1ccc(F)cc1)NCCc1csc(-c2ccc(C(F)(F)F)cc2)n1 | nt | nt | nt | 8%[57.1 µM] | nt | 30%[57.1 µM]
CCc1ccccc1NC(=O)NC(CC)Cn1nnc2ccccc2c1=O (stereo not given) | nt | nt | nt | 11% | nt | 7%
Oc1c(C(c2cccs2)N2CCN(c3ccccc3)CC2)ccc2cccnc12 (stereo not given) | nt | 10% | nt | nt | nt | nt
CCCCN1C(=O)c2[nH]nc(-c3ccccc3O)c2C1c1ccc(OCc2ccccc2)cc1 (stereo not given) | nt | nt | nt | 0% | nt | 32%
SMILES | CtBP-E1A blk | GALK inhibitor | Eya2 inh | TrxR1 substrate | Six1-Eya2 inh | rTrxR1 inhibitor
CN(C)c1ccc(CNc2ncnc3sccc23)cc1 | -12 | 0% | 9% | -3% | -9 | -4%
CN(C)CCCN(C(=O)CCOc1ccccc1)c1nc2ccc(F)cc2s1 | nt | 0% | 7% | -3% | 3 | 0.63µM*
S=c1[nH]nc(-c2ccccn2)n1/N=C/c1ccccc1 | -4 | 0% | 0% | -14% | ? | ?
COc1cccc(C(=O)C(C#N)=C(SC)SC)c1 | nt | -1% | 13% | -1% | -4 | 20µM*
Nc1ccc(C#Cc2ccccc2)cc1 | 2 | 0% | 6% | -2% | -1 | -8%
O=C(Nc1ccc(Br)cc1)c1ccc(Br)c(S(=O)(=O)Nc2cccnc2)c1 | -66* | 0% | 8% | -8% | ? | -6%
OCC1O[C@H]([S-])[C@H](O)[C@@H](O)[C@@H]1O.[Au+] (stereo not given in full) | nt | nt | -3% | 13%[57.1 µM] | nt | 0.25µM*
C=C(C)CSc1cc(C)c(C#N)c2nc3ccccc3n12 | -17 | -3% | 7% | 35% | -11 | 11µM*
CN(C)c1ccc(/C=N\Nc2ccc([N+](=O)[O-])cc2[N+](=O)[O-])cc1Br | nt | nt | nt | -4% | nt | 7%
COCCn1c(C)c(C)c(S(=O)(=O)c2ccccc2)c1N | 4 | 6% | ? | 4% | 0 | 20µM*
COc1cc2nc(N(C)C)nc(NC3CCN(C)CC3)c2cc1OC | nt | nt | nt | 42% | nt | -30%
Cc1ccc(S(=O)(=O)NC2OC(=O)C(Cl)=C2Cl)cc1 (stereo not given) | -2 | -1% | 13% | -2% | -3 | 10µM*
O=C1c2ccccc2C(=O)N1OS(=O)(=O)c1ccc(F)cc1 | nt | -1% | -8% | 0% | 2 | 21%
CCCCS(=O)(=O)/C=C\C=C/S(=O)(=O)CCCC | -5 | 1% | 4% | 9%[57.1 µM] | -5 | 3.5µM*
Nc1c(-c2nc(-c3cccs3)no2)nnn1-c1ccc(Cl)cc1 | nt | nt | nt | 5% | nt | 18%
CCCOc1ccc(C(=O)CCNC(Cc2c[nH]c3ccccc23)C(=O)O)cc1 (stereo not given) | nt | nt | 1% | 3% | -6 | 1.8µM*
C=C(C)[C@@H]1C2=CC(C(=O)OC)=C(C[C@@H](C(=C)C)[C@H]3O[C@H]3C3=C[C@H]1OC3=O)O2 | nt | nt | nt | -7% | nt | 11µM*
CCN(CC)c1ccc(S(=O)(=O)N2CCOCC2)cc1NC(=O)COC(=O)/C=C/c1ccco1 | -17 | nt | nt | 0% | -10 | -23%
CC(=O)Oc1ccccc1C(=O)Nc1ccccc1 | nt | nt | nt | 6%[57.1 µM] | nt | 1%[57.1 µM]
COc1ccc(O)c(/C=N/NC(=S)Nc2cccnc2)c1 | nt | 5% | 9% | 5% | -90* | -34%
O=C(Nc1c(C(=O)Nc2ccc(F)cc2)oc2ccccc12)c1ccccc1F | nt | nt | nt | 4% | nt | 9%
